From PubChem BioAssay (NCATS) come the findings set out here.

Records with an inconclusive call do not appear. Calls of active or inactive are those of the source. Unless noted, calls follow the shape of the dose curve; as a rule, active = well fitted curve in the direction sought with a large enough effect; inconclusive = small, poorly fitted or top-dose-only effect, or another doubt; inactive = no such curve, though single readings can be large; an effect the other way counts as inactive or inconclusive.

A short description of experiment [1]: Validation screen for inhibitors of Lassa infection (AID 463096; calls by dose curve; also: potency is read from the fitted curve at half-maximal effect).
Experiment [2] can be described thus: Validation screen for small molecules that induce DNA re-replication in MCF 10A normal breast cells (AID 463097). Also: nearly all actives have a fitted effect of over 60% in size. Also: potency is read from the fitted curve at half-maximal effect. The procedure, abridged: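 Following 48 hr compound incubation (37 C, 5% CO2), MCF 10A cells receive Hoechst for 40 min at 37 C. Nuclei are then scanned (excitation 405 nm, emission 500-530 nm) for total fluorescence intensity.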
The target of experiment [3] is Ubiquitin carboxyl-terminal hydrolase 2 (Homo sapiens) (UniProt O75604). The experiment in a line: qHTS Validation Assay for Inhibitors of Ubiquitin-specific Protease USP2a Using CHOP2 as the Reporter (AID 463106). The procedure, abridged:
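Fluorescence read-out at Ex 485nm/Em 531nm after 60min RT, following addition of 25nM Ub-CHOP2 plus 25nM reporter substrate to USP2 core (10nM) pretreated 30min with compound. Data normalized to NEM full inhibition; concentration-response curves fitted.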
On the technique in general: In qHTS, concentration-response curves come from the screen itself.

Experiment [4] addresses DNA polymerase III PolC-type (Bacillus subtilis (strain 168)) (UniProt P13267). The experiment in a line: qHTS Validation Assay for the Inhibitors of DNA Replication in Gram-Positive Bacteria (AID 485295).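 Also: reconstituted holoenzyme with PolC plus beta clamp SSB and primase; PicoGreen fluorescence of double-stranded DNA made on primed circular M13 template; series mostly up to about 57 µM.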 The procedure, abridged: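 Inhibition of DNA synthesis by the reconstituted PolC holoenzyme, monitored through PicoGreen staining of dsDNA formed from ssM13Gori, dNTPs and NTPs, with compound preincubation and room-temperature reaction.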

Experiment [5] addresses Tumor susceptibility gene 101 protein (Homo sapiens) (UniProt Q99816). The experiment in a line: qHTS Validation Assay for Iinhibitors of HIV-1 Budding by Blocking the Interaction of PTAP/TSG101 (AID 485342; calls by dose curve). The procedure, abridged:
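Compound wells held the Tsg101 binding domain (10 uM) and a FITC-conjugated PTAP peptide (50 nM) in buffer at pH 7.5 containing 0.15 M NaCl and 0.01% Tween 20; polarization was recorded after 20 min, r.t.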

Experiment [6] can be described thus: qHTS Validation Assay to Find Inhibitors of Chronic Active B-Cell Receptor Signaling (AID 485345; active = well fitted curve in the direction sought with a large enough effect in the main read-out, with a control signal flat, not every such curve was filed as active). The procedure, abridged: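 TMD8 ABC-DLBCL cells stably carrying doxycycline-inducible IkappaBalpha–green luciferase fusion plus unfused red luciferase; compounds 46 uM to 3 nM, 4 h at 37C with doxycycline. Corrected green/red luminescence ratio normalized to 10 uM MG-132 and basal cell wells; curves fitted.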

For experiment [7], the target named is Beta-2 adrenergic receptor (Homo sapiens) (UniProt P07550). Nature of the experiment: qHTS validation assay of beta-arrestin-biased ligands of beta2-adrenergic receptor (AID 485366). The procedure, abridged: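 Agonist activity is measured as luciferase luminescence downstream of beta-arrestin recruitment to recombinant beta2-AR in Tango cells. Exposure lasts 18 hr at 37 degrees C, and curves are categorized by r2, response size and activity.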
Beta-2 adrenergic receptor (Homo sapiens), sequence (P07550 whole entry, looked up): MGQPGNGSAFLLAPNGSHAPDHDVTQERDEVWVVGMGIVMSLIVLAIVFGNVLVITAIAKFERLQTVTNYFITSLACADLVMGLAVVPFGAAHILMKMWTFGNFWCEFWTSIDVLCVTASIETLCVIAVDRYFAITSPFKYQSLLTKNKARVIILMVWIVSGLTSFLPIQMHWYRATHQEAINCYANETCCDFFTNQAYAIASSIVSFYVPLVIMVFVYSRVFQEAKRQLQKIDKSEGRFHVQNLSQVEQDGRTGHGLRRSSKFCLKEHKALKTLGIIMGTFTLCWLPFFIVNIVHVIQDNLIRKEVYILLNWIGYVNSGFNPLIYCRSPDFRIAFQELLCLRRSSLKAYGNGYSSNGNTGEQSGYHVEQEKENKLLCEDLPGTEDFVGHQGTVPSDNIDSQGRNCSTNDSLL

Experiment [8] concerns the target ATP-dependent 6-phosphofructokinase (Trypanosoma brucei brucei) (UniProt O15648). The experiment in a line: qHTS Validation Assay to Find Inhibitors of T. brucei phosphofructokinase (AID 485368). Also: potency is read from the fitted curve at half-maximal effect. The procedure, abridged: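 Inhibition derived from concentration-response curves of luminescence, ranked by r2, response size and curve class; the underlying reaction used 1.25 nM PFK, 0.1 mM ATP and 0.5 mM F6P, 45 min, room temperature.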

The nature of experiment [9]: Cytometry Cell-Based qHTS for Inhibitors of the mTORC1 Signaling Pathway in MEF cells (AID 2668). Also: potency is read from the fitted curve at half-maximal effect. The procedure, abridged: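 In MEFs grown in DMEM + 10% FBS, a 24 hrs compound exposure preceded imaging of phospho-rpS6 Ser235/236 by laser-scanning cytometry.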

ATP-dependent 6-phosphofructokinase (Trypanosoma brucei brucei), sequence (O15648 whole entry, looked up): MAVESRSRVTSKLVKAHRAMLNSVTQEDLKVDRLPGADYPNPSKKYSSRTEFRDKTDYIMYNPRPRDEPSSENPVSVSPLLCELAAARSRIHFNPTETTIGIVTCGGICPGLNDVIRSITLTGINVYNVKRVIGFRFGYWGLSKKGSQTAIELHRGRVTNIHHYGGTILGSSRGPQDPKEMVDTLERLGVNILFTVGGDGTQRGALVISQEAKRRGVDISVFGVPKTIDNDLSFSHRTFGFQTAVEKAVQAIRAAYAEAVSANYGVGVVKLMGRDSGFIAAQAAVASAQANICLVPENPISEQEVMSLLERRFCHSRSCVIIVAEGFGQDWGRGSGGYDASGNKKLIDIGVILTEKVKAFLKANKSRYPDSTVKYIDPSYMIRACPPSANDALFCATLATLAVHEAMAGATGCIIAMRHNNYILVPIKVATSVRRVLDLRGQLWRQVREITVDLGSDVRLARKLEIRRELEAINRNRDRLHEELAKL
Tumor susceptibility gene 101 protein (Homo sapiens), sequence (Q99816 whole entry, looked up, the tested form may be a part): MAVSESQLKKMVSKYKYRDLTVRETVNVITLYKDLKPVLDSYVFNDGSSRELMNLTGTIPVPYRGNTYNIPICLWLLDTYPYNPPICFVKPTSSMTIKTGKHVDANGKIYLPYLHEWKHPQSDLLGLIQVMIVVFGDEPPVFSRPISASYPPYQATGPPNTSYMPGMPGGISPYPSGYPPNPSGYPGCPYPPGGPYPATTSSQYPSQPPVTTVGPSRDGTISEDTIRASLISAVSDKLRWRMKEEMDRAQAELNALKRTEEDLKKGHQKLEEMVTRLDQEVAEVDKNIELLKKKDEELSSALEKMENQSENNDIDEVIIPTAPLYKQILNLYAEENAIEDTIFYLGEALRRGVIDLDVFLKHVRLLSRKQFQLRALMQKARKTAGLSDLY
Ubiquitin carboxyl-terminal hydrolase 2 (Homo sapiens), sequence (O75604 whole entry, looked up): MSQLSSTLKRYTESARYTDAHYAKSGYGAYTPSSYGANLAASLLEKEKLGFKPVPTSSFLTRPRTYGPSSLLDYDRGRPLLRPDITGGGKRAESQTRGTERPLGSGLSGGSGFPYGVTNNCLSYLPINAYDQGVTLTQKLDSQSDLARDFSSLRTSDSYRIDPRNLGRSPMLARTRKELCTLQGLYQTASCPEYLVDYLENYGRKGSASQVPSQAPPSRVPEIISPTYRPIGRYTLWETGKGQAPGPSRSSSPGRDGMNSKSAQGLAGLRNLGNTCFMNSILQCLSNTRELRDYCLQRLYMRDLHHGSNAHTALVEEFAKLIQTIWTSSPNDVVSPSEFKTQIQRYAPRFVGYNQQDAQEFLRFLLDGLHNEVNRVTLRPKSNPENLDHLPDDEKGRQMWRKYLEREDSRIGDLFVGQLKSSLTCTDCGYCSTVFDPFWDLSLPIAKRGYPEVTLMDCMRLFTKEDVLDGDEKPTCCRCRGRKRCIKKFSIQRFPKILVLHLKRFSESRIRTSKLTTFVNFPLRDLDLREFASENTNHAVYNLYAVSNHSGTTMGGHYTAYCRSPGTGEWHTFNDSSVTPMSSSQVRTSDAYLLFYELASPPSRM
DNA polymerase III PolC-type (Bacillus subtilis (strain 168)), sequence (P13267 whole entry, looked up): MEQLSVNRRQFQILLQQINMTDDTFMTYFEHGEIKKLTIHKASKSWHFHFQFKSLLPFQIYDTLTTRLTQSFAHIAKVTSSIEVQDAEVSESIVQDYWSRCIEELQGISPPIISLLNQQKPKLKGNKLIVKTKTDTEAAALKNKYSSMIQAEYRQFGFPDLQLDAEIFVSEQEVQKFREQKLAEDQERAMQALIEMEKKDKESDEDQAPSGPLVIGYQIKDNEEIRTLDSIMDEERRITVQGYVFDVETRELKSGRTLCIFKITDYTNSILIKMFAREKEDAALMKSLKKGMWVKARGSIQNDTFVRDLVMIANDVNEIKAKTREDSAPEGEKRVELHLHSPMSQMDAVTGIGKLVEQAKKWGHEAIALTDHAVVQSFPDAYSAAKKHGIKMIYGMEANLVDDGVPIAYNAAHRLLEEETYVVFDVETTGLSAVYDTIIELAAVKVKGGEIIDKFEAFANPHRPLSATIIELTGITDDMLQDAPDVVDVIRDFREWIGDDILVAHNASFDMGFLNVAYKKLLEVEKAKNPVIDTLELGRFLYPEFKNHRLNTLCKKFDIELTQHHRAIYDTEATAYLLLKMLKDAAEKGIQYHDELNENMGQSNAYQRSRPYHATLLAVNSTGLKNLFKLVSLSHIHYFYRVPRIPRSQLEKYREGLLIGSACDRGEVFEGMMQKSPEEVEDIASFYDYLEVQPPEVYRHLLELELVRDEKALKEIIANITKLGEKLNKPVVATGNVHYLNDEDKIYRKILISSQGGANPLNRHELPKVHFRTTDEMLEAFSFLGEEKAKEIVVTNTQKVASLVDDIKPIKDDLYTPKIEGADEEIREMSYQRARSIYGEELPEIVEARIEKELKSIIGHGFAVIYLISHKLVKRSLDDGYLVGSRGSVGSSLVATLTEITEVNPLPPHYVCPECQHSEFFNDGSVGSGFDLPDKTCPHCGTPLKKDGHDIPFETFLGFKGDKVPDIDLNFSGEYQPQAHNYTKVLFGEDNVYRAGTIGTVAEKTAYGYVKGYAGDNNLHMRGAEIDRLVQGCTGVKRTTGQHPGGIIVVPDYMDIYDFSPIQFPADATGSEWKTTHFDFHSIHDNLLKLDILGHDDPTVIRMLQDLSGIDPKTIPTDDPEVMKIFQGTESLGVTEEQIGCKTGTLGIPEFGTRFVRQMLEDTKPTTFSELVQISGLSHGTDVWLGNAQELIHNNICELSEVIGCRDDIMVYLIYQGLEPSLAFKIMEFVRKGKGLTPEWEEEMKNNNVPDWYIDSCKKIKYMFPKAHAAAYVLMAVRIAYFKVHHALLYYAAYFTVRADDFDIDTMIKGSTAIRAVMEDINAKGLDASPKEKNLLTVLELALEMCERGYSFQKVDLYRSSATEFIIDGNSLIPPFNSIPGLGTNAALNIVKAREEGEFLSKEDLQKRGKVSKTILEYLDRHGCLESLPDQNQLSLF

As to `Nc1ccc(CCN2CCN(c3cccc(C(F)(F)F)c3)CC2)cc1`, the Potency entry in experiment [1], in experiment [2], in experiment [3], in [4], in [6] and in [8] was “inactive” throughout. The compound was called inactive in experiment [5] and in experiment [7].
On to `COc1ccc2c(c1)/C(=C/c1cnc[nH]1)C(=O)N2`, for which the Potency in experiment [9] is 6.56 µM (active). The Potency result in experiment [1], in experiment [3], in [4] and in experiment [8] was “inactive” each time. Further, the result in [5] and in experiment [7] was inactive.
As for `O=[N+]([O-])c1cc(O)c(O)c([N+](=O)[O-])c1`, the Potency result in [9], in [2], in experiment [3], in [4] and in [6] was “inactive” in each case. The compound was called inactive in experiment [5] and in experiment [7].
For the compound `Oc1ccc2c3c1O[C@H]1c4oc5ccccc5c4C[C@@]4(O)C(C2)N(CC2CC2)CCC314` (stereo partly specified), the Potency in [1] is 7.94 µM (active). In addition, the Potency entry in [2], in experiment [3], in [4], in experiment [6] and in experiment [8] was “inactive” throughout. In addition, the result in experiment [5] and in [7] was inactive.
For `CNc1ccc2oc(C[C@H]3O[C@@]4(CC[C@H]3C)O[C@H]([C@H](C)C(=O)c3ccc[nH]3)[C@H](C)C[C@H]4C)nc2c1C(=O)O`, the results for the Potency in experiment [1] and in experiment [2] were 7.08 µM (active) and 1.58 µM (active), respectively. Moreover, the Potency result in [3] and in experiment [4] was “inactive” each time. Further, the result in experiment [5] and in [7] was inactive.
Turning to `CCCN1CCCC2Cc3[nH]ncc3CC21` (stereo unspecified), the Potency result in experiment [1] and in experiment [2] was “inactive” in each case.
With `CCCC[N+]1(C)C2CC(OC(=O)[C@H](CO)c3ccccc3)CC1C1OC12` (stereo partly specified), the Potency result in experiment [9], in experiment [3] and in experiment [6] was “inactive” throughout. Besides, the result in experiment [5] and in experiment [7] was inactive.
For the compound `CCCN1CCc2cc(O)cc3c2[C@H]1Cc1ccc(O)c(O)c1-3`, the Potency entry in experiment [3] and in experiment [4] was “inactive” in each case. Besides, the compound was classed as inactive in experiment [5] and in experiment [7]. Besides, in experiment [8], the Potency was 3.01 µM (active).
Regarding `CCNC(=O)[C@H]1O[C@@H](n2cnc3c(N)ncnc32)[C@H](O)[C@@H]1O`, the Potency entry in experiment [9], in [3], in experiment [4] and in experiment [8] was “inactive” in each case. Moreover, the compound was called inactive in experiment [5] and in experiment [7].
As to `CC1OC1P(=O)(O)O` (stereo unspecified), the Potency result in experiment [2] is “inactive”.
With `CCn1cnc2c(Nc3cccc(Cl)c3)nc(N[C@@H]3CCCC[C@@H]3N)nc21`, in [2], the Potency was 3.55 µM (active). Also, the Potency entry in experiment [3] and in [8] was “inactive” throughout. Besides, the compound was called inactive in experiment [5] and in experiment [7].
For `CCCCCCCCCCCCCC(=O)O[C@@H]1[C@@H](C)[C@@]2(O)[C@@H](C=C(CO)C[C@@]3(O)C(=O)C(C)=C[C@@H]23)C2C(C)(C)[C@@]21OC(C)=O` (stereo partly specified), the Potency result in experiment [3] and in experiment [4] was “inactive” in each case. The compound was classed as inactive in experiment [5] and in experiment [7].
With `C[N+]1(C)CCc2cc3c(cc2[C@H]1[C@@H]1OC(=O)c2c1ccc1c2OCO1)OCO3`, the Potency entry in experiment [9], in [3] and in [6] was “inactive” in each case. The compound was classed as inactive in [5] and in [7].
In the case of `CNC(=O)OCC[N+](C)(C)C`, the Potency entry in experiment [1] and in [2] was “inactive” each time.
